# Most compounds without a hit are left out; they make up all but 19% or so of the library.
# IL1B secr inh: blocks inflammasome-driven IL-1 beta release | THP-1 LPS/ATP IL-1B secretion, AlphaLISA, 16 h; stronger effect = lower value | activity change, % at 57.5 µM | actives 4.7% (n = 360,000); in the data active means activity change below about -50%; inconclusive means mostly about -30% to -49%
#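 Secreted IL-1B measured by AlphaLISA bead assay after 16 h compound exposure of THP-1 cells; compounds (final up to 57.5 uM) added 1 h before LPS (250 ng/mL) and ATP (1.25 mM) stimulation; lower signal means less secretion.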
# HT1080NT lethal: kills 2HG-producing HT-1080-NT fibrosarcoma cells; HT-1080-NT fibrosarcoma viability, CellTiter-Glo ATP luminescence, 48 h; actives 1.6% (n = 360,000); Potency, µM (highest dose often 46.1 µM), inactives show at the highest dose activity, negative = less viability, usual class: cytotoxic;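 further: NT is the 2HG producing partner of a matched IDH1 knockdown line; potency means the concentration at half of the fitted maximal effect; 0% = DMSO-treated cells and -100% = media-only wells without cells; nearly all actives have a fitted effect of over 55% in size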
#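 Luminescent CellTiter-Glo readout after 48 hours of compound exposure at 37 degrees C defined viability of HT-1080-NT cells. Activity was normalized to DMSO wells and cell-free media wells; concentration-response curves were fitted and assigned curve classes.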
# HT1080 IDH1KD tx: toxicity to HT-1080 IDH1 knockdown cells (counter line); HT-1080 IDH1 knockdown viability, ATP luminescence, 48 h; Potency, µM (top dose mostly 46.1 µM), without a hit: at the highest dose activity, negative = toxicity, actives largely listed as cytotoxic; actives 2% (n = 360,000);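 further: potency means the concentration at half of the fitted maximal effect; 0% = DMSO wells and -100% = cell-free medium wells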
#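 Luminescent ATP read-out (CellTiter-Glo, 10 min at room temperature) after 48 h compound exposure at 37 °C gave viability of IDH1-knockdown HT-1080 cells. Activity was normalised to DMSO and cell-free wells, then fitted as concentration-response curves.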
# DT40 TDP1 no CPT: qHTS for Inhibitors of human tyrosyl-DNA phosphodiesterase 1 (TDP1): qHTS in cells in absence of CPT; DT40 Tdp1-/- hTDP1 cells, no CPT, ATP luminescence, 48 h; Potency, µM (highest dose often 46.2 µM), for inactives: top-dose activity change, negative = growth inhibition, actives largely listed as inhibitors; actives 15% (n = 420,000); AID 686978, 2013; further: potency means the concentration at half of the fitted maximal effect; nearly all actives have a fitted effect of over 55% in size
#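 Compound effects on proliferation are scored in DT40 Tdp1-/-;hTDP1 cells in the absence of CPT. ATP levels (CellTiter-Glo luminescence) are recorded after a ≥48 hr, 37 °C incubation.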
# DT40 TDP1 CPT: growth inhibition of DT40 Tdp1-/-;hTDP1 cells with camptothecin (screen for TDP1 inhibitors); chicken DT40 Tdp1-/-;hTDP1 cells + 20 nM CPT, ATP luminescence, 48 h; Potency, µM (doses to about 46.2 µM), for inactives: at the highest dose activity change, negative = growth inhibition, most hits filed as inhibitors; actives 12% (n = 420,000); AID 686979; further: potency means the concentration at half of the fitted maximal effect; nearly all actives have a fitted effect of over 55% in size
#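 Chicken DT40 Tdp1-/- cells complemented with human TDP1, 400 cells/well, exposed to compounds plus 20 nM camptothecin for at least 48 h at 37 C; viability read as ATP content by CellTiter-Glo luminescence.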
# * marks the source's active call; other numbers are inactive results; ? = inconclusive; · = no result given; [ ] = remark or other dose. Unless noted, the call rests on the fitted dose curve; in most records, active means well fitted curve in the direction sought with a large enough effect; inconclusive means small, poorly fitted or top-dose-only effect, or another doubt; inactive means no such curve, though single readings can be large; an effect the other way counts as inactive or inconclusive. Unless noted, on the % scale 0 is the no-effect control and ±100 the full control effect.
SMILES,IL1B secr inh,HT1080NT lethal,HT1080 IDH1KD tx,DT40 TDP1 no CPT,DT40 TDP1 CPT
CCCC(=O)N1CCC1(C)C(=O)NS(=O)(=O)c1ccccc1 (centres undefined),15,?,11%,-5%,-24%
CCCCc1cc(=O)oc2cc(C)cc(OC(C)C(=O)NCc3ccncc3)c12 (centres undefined),?,1%,-2%,-10%,?
COc1cc2cncc(Cc3ccc(Cl)cc3)c2cc1OC,-11,-12%,-23%,18µM*,15µM*
CCOc1ccccc1CNn1nnnc1N,14,5%,5%,-13%,10%
COC(=O)c1ccc(OCC(O)Cn2nnc3ccccc32)cc1 (centres undefined),30,-3%,-3%,?,-8%
COn1c(SC2CCCCC2)nc2ccccc2c1=O,21,11%,6%,-8%,2%
CNc1cnc(-c2ccc(F)c(F)c2F)cn1,13,11%,-4%,3%,0%
CC(=O)c1ccc(OCCCC(=O)NNC(=O)c2ccccn2)cc1,138,-2%[9.24 µM],?,15µM*,?
Cc1nn(Cc2ccccc2)c(C)c1NC(=O)CSc1nc2sc3c(c2c(=O)n1C)CCC3,39,0%,-9%,18µM*,?
CCC1CCCCN1C(=O)Cn1c(=O)n(CCCCCC(=O)NCc2ccccc2Cl)c(=O)c2sccc21 (centres undefined),·,·,·,18µM*,?
CCOC(=O)C1(CCc2ccccc2)CCN(C(=O)c2cc(C)nc(C)n2)CC1,34,12%,5%,?,0%
O=C(COC(=O)Cn1cnc2ccccc21)Nc1cccc(S(=O)(=O)N2CCOCC2)c1,0,16%,10%,-9%,-9%
CC(C)C[C@H](NC(=O)OC(C)(C)C)C(=O)N[C@@H](CO)[C@H](O)[C@@H]1C[C@@H]1C(=O)N1CCCC1,12,6%,6%,-1%,-5%
Cc1ncsc1C(=O)NCc1ccc(N2CCCC2=O)cc1,0,6%,1%,-28%,?
CC(C)(C)NC(=O)C(c1ccncc1)N(Cc1ccc(F)cc1)C(=O)c1ccc(-c2ccccc2)[nH]1 (centres undefined),-23,?,?,?,2%
O=C(CSc1nnc(NC2CCCCC2)s1)Nc1ccc2c(c1)C(=O)c1ccccc1C2=O,-30,10%,8%,?,?
COc1ccc(CNC(=O)C2CCN(C(=O)[C@@H]3Cc4ccccc4CN3)CC2)cc1,-15,1%,2%,?,16µM*
CC(C)CCn1nc(C(=O)Nc2nc3c(s2)CCCC3)c2ccccc2c1=O,·,-3%,-4%,18µM*,26µM*
C[C@@H]1C=C(C(=O)NCc2nc3ccccc3[nH]2)O[C@H](OCCCCO)C1,56,3%,10%,5%,2%
O=C(C=Cc1cccs1)c1cccs1,-26,-8%,-3%,26µM*,?
Cc1nn(-c2ccccc2)c2sc(C(=O)Nc3cccc(Cl)c3)cc12,·,·,·,23µM*,?
Cc1ccc(S(=O)(=O)Nc2ccc(Cl)cc2)cc1NC(=O)c1cc2c(s1)CCCC2,-64*,?,?,?,?
ClCc1csc(-c2ccc(Cl)cc2)n1,?,5%,9%,15µM*,13µM*
O=C(Cc1cccs1)NC1CC(=O)N(c2ccccc2)C1 (centres undefined),·,·,·,-2%,2%
COc1cccc(NC(=O)CSc2ncnc3c2oc2ccccc23)c1,14,1%,-1%,?,?
COc1cc(OC)c(NC(=O)C(=O)CC(=O)c2ccc(C)cc2C)cc1Cl,-6,-13%,-26%,2.6µM*,4.6µM*
O=C(COC(=O)c1ccc2c(=O)n3c(nc2c1)CCC3)NC1CCS(=O)(=O)C1 (centres undefined),2,2%,1%,-5%,10%
C=CCN1C(c2ccccc2)=CS/C1=C(/C#N)c1nnc(N2CCOCC2)n1-c1ccccc1,-7,1%,-3%,15µM*,18µM*
